Screens from PubChem.
PAFAH1B2 inh: PAFAH1B2 (human) inhibition; P68402; recombinant PAFAH1B2, FP-rhodamine activity probe, fluorescence polarization; inhibition, % at 3.39 µM; hit rate 1.2% among 340,000; AID 492953;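 active = inhibition above the mean of all tested compounds plus 3 SD, cut at about 24% in these data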;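 note: 0% = enzyme with DMSO and 100% = wells lacking PAFAH1B2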
PME-1 inh: blocks human protein phosphatase methylesterase 1; recombinant PME-1, FP-Rh probe fluorescence polarization; hit rate 0.53% among 320,000; Q9Y570; inhibition, % at 5.9 µM;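 active = inhibition above the campaign mean of all compounds plus 3 SD, cut at about 26% in these data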;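 note: competitive labeling of PME-1 active site by serine hydrolase directed probe; 0% = PME-1 with DMSO and 100% = wells lacking PME-1 enzyme; inhibitors block probe labeling so polarization falls and inhibition rises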
PAFAH2 inh: PAFAH2 (human) inhibition. AID 492956. recombinant PAFAH2, FP-rhodamine activity probe, fluorescence polarization. inhibition, % at 3.39 µM. hit rate 0.99% among 340,000;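 active = inhibition above the mean over all tested compounds plus 3 SD, cut at about 30% in these data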;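 note: inhibitors block probe labeling of enzyme so polarization drops; 0% = enzyme with DMSO and 100% = wells lacking PAFAH2 protein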
Fam108B counter: counter-screen for RBBP9 inhibitors: inhibitors of mouse Fam108B; recombinant Fam108B, FP-Rh probe fluorescence polarization; inhibition, % at 9.51 µM; hit rate 0.33% among 300,000; AID 1947;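 active = inhibition above the screen mean inhibition plus 3 SD, computed separately per campaign, cut at about 18% in these data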;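 note: inhibitors lower polarization as less probe binds the enzyme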
pPAFAH FP inh: pPAFAH (human) enzyme inhibition; Q13093; recombinant pPAFAH, FP-rhodamine probe fluorescence polarization; inhibition, % at 3.39 µM; hit rate 1.5% among 330,000;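 active = inhibition above the mean inhibition across the screen plus 3 SD, cut at about 25% in these data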;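 note: inhibitors block binding of the rhodamine activity-based probe so polarization drops; 0% = enzyme with DMSO and 100% = wells lacking pPAFAH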
Target sequence (Q13093 whole entry, looked up): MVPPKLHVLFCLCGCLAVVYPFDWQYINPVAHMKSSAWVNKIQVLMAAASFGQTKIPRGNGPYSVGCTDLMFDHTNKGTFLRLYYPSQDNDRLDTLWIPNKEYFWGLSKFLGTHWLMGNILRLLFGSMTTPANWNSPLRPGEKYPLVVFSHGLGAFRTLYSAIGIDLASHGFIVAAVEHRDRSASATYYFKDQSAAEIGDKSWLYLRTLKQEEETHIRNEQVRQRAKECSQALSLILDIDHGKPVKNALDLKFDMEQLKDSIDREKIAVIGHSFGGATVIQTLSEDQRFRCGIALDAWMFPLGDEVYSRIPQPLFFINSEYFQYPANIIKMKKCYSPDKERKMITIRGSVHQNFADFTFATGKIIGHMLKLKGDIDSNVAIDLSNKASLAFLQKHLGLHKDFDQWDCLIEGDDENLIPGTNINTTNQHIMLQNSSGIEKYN
PAFAH1B3 inh: PAFAH1B3 (human) inhibition; inhibition, % at 3.39 µM; hit rate 0.28% among 340,000; AID 492972; recombinant PAFAH1B3, FP-rhodamine probe, fluorescence polarization; Q15102;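 active = inhibition above the screen-wide average of all tested compounds plus 3 SD, cut at about 25% in these data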;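 note: 0% = enzyme with DMSO only and 100% = wells lacking PAFAH1B3 protein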
* marks the source's active call; other numbers are inactive results; x = no result given. Compounds with a hit are over-represented: about 2.9% of the library has one in this group of screens.

SMILES	PAFAH1B2 inh	PME-1 inh	PAFAH2 inh	Fam108B counter	pPAFAH FP inh	PAFAH1B3 inh
COC(=O)[C@H]1C[C@H]1[C@@H](NC(=O)c1cccnc1)c1ccccc1	2	5	-1	1	8	12
CC(=O)OC[C@]12CC[C@H]3[C@@](C)(CC[C@H]4C(C)(C)CCC[C@]34C)[C@@H]1C[C@H](C1=CC(=O)O[C@H]1OC(C)=O)O2	x	x	x	x	50*	x
C[C@@H]1COC(=O)[C@H](Cc2ccc(F)cc2)CC/C=C/C[C@@H](CC(=O)N[C@@H](CO)Cc2ccccc2)C(=O)N1	11	x	0	x	0	2
c1ccc(Nc2nc(NCC3CCCO3)c3ccccc3n2)cc1 (stereo not drawn)	5	-2	-1	6	6	3
Cc1ccc(SCCC(=O)Nc2ccc(Br)c(C)c2)cc1	15	-22	-2	-26	-1	2
CN(C(=O)COC(=O)c1cc(NS(=O)(=O)c2cc([N+](=O)[O-])ccc2Cl)ccc1O)C1CCCCC1	26*	-2	17	4	10	9
CC(=O)N(c1ccc2oc(=O)sc2c1)S(=O)(=O)c1cccs1	4	-5	23	3	2	5
CCN(C(=O)COc1cc(=O)n(CC)c2ccccc12)c1cccc(Cl)c1	6	4	15	4	27*	1
Cc1ccc2nc(=O)c(NNc3ccccc3)cnc2c1	-3	41*	-1	4	1	2
CCc1ncc(CN2CCCC(C(=O)Nc3cccc(-c4cccc(C)c4)c3)C2)cn1 (stereo not drawn)	-3	0	-1	1	1	-2
O=C(O)c1cccc2cccc(-c3c4ccc(=O)c(O)c-4oc4c(O)c(O)ccc34)c12	62*	x	69*	x	x	66*
O=C(O)c1ccc(N/N=C/c2ccc(OC(=O)c3cccc(Cl)c3)cc2)cc1	3	41*	16	3	17	5
Cc1ccccc1-n1c(SCC(=O)c2cc(C)n(C)c2C)nnc1-c1cccnc1	5	1	3	4	3	-4
N#CC1(NC(=O)COc2ccc3ccc(=O)oc3c2)CCCCC1	5	-4	-1	2	-1	6
CC(C)S(=O)(=O)c1csc(NC(=O)Nc2cccc([N+](=O)[O-])c2)c1Cl	4	28*	-6	-14	6	6
C/C(N)=C(/C#N)C(=O)COC(=O)CSc1ccccc1	26*	1	-8	-2	2	-7
COc1cc(/C=N/NC(=O)c2ccc3c(c2)OCCO3)c(Br)c(Br)c1O	8	45*	14	8	20	8
COc1ccc(CNC(=O)c2ccc3c(=O)n4c(nc3c2)CCCCC4)cc1OC	-3	x	1	x	x	5
NC(=O)Nc1ccc(Oc2c(F)c(F)c(F)c(F)c2F)cc1	2	-6	4	5	29*	8
Cc1c(C)c2c(OCC(=O)N[C@@H](CC(C)C)C(=O)O)cc3c(c2oc1=O)CCC(C)(C)O3	44*	x	75*	x	x	-3
COC(=O)c1ccc(NC(=O)Nc2ccccc2F)cc1	-1	-15	-5	-3	-5	4
O=C(O)c1ccn2c(C(=O)c3ccccc3)c(-c3ccccc3)cc2c1	38*	2	1	-2	16	4
Cc1ccc(C(=O)Nc2scc(-c3ccccc3)c2C(=O)O)cc1	6	-7	-8	3	-17	14
CCCNC(=O)Nc1ccccc1SC	5	-7	-4	-5	4	2
COc1ccccc1CNC(=O)COC(=O)c1ccc(C)c(S(=O)(=O)N2CCCCC2)c1	5	16	42*	2	27*	10
SMILES	PAFAH1B2 inh	PME-1 inh	PAFAH2 inh	Fam108B counter	pPAFAH FP inh	PAFAH1B3 inh
COc1ccc(CN2C=C3C(=O)C(C)(OC(=O)C4CCCC4)C(=O)C=C3C=C2c2ccsc2)cc1 (stereo not drawn)	0	7	0	12	19	0
O=C(NCc1ccccc1)c1ccccc1OCC(=O)N1CCCCC1	3	-1	2	0	-3	5
Cc1cc(C)c(OCC(=O)OCC(=O)NCCC2=CCCCC2)c(C)c1	3	-8	-1	-1	33*	8
O=C(Nc1ccccc1C(F)(F)F)c1cc(S(=O)(=O)N2CCC3(CC2)OCCO3)ccc1F	24*	2	6	-2	7	0
CN(C)/C=C(\C=O)c1onc(-c2ccccc2Cl)c1C#N	-2	10	33*	3	4	3
COc1cc(Cl)cc(C2NC(=O)NC(C)=C2C(C)=O)c1OCC(=O)O (stereo not drawn)	7	6	10	-1	8	3
CC1(c2ccc(Cl)cc2)NC(=S)N2C1NC(=S)N2c1ccccc1 (stereo not drawn)	35*	3	0	-2	-1	1
COCCN(C(=O)c1snc(C(N)=O)c1N)C(C(=O)NC1CCCCC1)c1cc(OC)c(OC)c(OC)c1 (stereo not drawn)	0	-2	3	1	5	3
O=C(COC(=O)Cc1ccsc1)NC1CCCCCC1	11	6	14	-1	30*	4
O=C1N=C(N2C=CC(=C3C=CNC=C3)C=C2)/C(=C/N=NC(=O)c2ccccc2O)S1	7	2	16	13	26*	16
Cc1cc(=O)oc2c3c(cc(OCC(=O)NCC(=O)O)c12)OC(C)(C)CC3	5	3	12	4	16	3
O=C(O)c1cc(-c2ccc(Cl)c(Cl)c2)n(-c2ccccc2)n1	29*	-1	-2	-4	6	1
COc1cccc(/C=C2\SC(=O)NC2=O)c1OCc1ccc(C(=O)O)cc1	11	4	6	4	-2	14
C=CCOc1c(OC)cc(/C=N/Nc2cccc(C(=O)O)c2)c(Br)c1Br	3	46*	24	25*	14	5
CCOc1ccc(Br)cc1S(=O)(=O)Nc1ccc(C(=O)Nc2ccccc2OC)cc1	-1	-12	-4	-9	29*	-6
O=C(O)c1ccc(-c2nc(-c3ccccc3)c(-c3cccs3)[nH]2)cc1	6	11	8	4	13	8
O=C1c2cccc(O)c2C(=O)c2c(O)cccc21	x	7	x	4	14	x
CN(C)c1ccc(/C=C2\SC(N3CCCCC3)=NC2=O)cc1	0	5	2	-2	28*	10
COc1ccc(-n2c(=S)[nH]c3ccccc32)cc1	-9	-21	-14	-8	6	-13
Cc1cc(C(=O)OCC(=O)Nc2cc(Cl)ccc2C)c(C)o1	-1	-2	14	x	4	-1
O=C(C1CC(=O)N(c2ccc(F)cc2)C1)N1CCCCC1 (stereo not drawn)	3	-6	-4	1	-5	2
CN(c1ccccc1)c1ccc(/C=C(/CCC(=O)O)c2nc3ccccc3s2)cc1[N+](=O)[O-]	94*	x	41*	x	x	12
